What was measured:
Assay in all cases: log2 ratio of Biotin-Ahx-Ub-VS probe labelling (fragment/DMSO); higher = less target engagement (more negative = stronger competition), active = hit call of the paper (q ≤ 0.05, log2 ratio ≤ -1)
Conditions in all cases: compound concentration: 200 uM; treatment time: 3 h
USP19 = target: T1, USP19 (UniProt O94966)
T1 sequence (whole entry): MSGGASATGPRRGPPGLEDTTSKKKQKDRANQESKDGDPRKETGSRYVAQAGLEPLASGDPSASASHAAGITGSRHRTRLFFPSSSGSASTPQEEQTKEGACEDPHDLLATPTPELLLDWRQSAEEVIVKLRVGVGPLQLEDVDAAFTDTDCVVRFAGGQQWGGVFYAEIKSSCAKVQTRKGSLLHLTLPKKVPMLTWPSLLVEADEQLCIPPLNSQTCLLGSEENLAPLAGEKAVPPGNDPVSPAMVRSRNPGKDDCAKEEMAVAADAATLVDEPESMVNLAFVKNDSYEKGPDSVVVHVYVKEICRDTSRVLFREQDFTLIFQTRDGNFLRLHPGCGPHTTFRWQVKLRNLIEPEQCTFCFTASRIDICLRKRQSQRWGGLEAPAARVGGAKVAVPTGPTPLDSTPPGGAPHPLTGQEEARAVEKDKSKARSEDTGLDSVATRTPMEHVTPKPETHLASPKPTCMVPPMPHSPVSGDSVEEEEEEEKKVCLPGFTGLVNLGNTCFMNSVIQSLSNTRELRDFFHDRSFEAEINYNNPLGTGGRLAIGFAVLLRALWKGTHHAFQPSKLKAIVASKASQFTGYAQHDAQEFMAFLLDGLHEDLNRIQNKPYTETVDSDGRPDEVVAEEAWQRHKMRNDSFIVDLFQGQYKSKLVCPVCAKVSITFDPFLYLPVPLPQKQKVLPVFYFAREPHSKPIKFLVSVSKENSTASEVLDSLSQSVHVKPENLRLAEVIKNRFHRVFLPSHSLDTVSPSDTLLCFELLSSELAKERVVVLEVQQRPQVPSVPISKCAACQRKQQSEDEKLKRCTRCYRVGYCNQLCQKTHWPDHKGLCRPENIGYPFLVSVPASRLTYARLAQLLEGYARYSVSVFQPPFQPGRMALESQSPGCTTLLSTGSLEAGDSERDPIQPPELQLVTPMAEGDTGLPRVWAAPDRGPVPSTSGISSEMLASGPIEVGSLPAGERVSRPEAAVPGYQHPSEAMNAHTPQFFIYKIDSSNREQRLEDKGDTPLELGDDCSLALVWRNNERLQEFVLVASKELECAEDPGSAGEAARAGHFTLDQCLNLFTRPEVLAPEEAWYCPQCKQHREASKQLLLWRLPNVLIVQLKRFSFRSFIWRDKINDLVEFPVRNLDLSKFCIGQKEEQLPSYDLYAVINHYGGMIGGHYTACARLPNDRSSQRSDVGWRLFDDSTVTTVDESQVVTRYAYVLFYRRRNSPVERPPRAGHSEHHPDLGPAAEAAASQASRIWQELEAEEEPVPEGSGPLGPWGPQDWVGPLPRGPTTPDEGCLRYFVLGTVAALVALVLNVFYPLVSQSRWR
Summary of the method: (§1)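 Labelling with Biotin-Ahx-Ub-VS (0.5 µM final, 1 h) followed a 3 h triplicate treatment of HEK293T lysate (495 µg per sample, Tris/CHAPS/IGEPAL buffer with protease inhibitors) with fragment at 200 µM or vehicle. Labelled DUBs were NeutrAvidin-enriched, digested with LysC and trypsin, and run by diaPASEF LC-MS/MS. The values, average log2 fragment/vehicle ratios by unpaired t-test, come from global-median-normalised Spectronaut label-free quantities. Proteins with ≥2 unique peptides were used.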

USP22 = target: T2, USP22 (UniProt Q9UPT9)
T2 sequence (whole entry): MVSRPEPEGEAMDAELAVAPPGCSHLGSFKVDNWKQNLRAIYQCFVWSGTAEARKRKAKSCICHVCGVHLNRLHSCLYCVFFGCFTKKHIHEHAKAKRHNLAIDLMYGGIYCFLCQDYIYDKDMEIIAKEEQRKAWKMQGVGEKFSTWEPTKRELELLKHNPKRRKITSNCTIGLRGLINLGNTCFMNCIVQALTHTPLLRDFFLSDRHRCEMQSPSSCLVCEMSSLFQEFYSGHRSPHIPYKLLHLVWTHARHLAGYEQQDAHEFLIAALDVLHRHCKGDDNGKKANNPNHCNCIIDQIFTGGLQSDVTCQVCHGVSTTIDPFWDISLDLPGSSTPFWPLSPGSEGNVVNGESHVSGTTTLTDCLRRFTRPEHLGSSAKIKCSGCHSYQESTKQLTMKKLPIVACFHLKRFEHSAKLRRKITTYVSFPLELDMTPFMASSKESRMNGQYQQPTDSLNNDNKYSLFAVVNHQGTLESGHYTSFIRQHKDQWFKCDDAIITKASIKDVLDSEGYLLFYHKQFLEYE
Summary of the method: as §1

USP24 = USP24 (UniProt Q9UPU5)
Chain of USP24 (Q9UPU5 whole entry): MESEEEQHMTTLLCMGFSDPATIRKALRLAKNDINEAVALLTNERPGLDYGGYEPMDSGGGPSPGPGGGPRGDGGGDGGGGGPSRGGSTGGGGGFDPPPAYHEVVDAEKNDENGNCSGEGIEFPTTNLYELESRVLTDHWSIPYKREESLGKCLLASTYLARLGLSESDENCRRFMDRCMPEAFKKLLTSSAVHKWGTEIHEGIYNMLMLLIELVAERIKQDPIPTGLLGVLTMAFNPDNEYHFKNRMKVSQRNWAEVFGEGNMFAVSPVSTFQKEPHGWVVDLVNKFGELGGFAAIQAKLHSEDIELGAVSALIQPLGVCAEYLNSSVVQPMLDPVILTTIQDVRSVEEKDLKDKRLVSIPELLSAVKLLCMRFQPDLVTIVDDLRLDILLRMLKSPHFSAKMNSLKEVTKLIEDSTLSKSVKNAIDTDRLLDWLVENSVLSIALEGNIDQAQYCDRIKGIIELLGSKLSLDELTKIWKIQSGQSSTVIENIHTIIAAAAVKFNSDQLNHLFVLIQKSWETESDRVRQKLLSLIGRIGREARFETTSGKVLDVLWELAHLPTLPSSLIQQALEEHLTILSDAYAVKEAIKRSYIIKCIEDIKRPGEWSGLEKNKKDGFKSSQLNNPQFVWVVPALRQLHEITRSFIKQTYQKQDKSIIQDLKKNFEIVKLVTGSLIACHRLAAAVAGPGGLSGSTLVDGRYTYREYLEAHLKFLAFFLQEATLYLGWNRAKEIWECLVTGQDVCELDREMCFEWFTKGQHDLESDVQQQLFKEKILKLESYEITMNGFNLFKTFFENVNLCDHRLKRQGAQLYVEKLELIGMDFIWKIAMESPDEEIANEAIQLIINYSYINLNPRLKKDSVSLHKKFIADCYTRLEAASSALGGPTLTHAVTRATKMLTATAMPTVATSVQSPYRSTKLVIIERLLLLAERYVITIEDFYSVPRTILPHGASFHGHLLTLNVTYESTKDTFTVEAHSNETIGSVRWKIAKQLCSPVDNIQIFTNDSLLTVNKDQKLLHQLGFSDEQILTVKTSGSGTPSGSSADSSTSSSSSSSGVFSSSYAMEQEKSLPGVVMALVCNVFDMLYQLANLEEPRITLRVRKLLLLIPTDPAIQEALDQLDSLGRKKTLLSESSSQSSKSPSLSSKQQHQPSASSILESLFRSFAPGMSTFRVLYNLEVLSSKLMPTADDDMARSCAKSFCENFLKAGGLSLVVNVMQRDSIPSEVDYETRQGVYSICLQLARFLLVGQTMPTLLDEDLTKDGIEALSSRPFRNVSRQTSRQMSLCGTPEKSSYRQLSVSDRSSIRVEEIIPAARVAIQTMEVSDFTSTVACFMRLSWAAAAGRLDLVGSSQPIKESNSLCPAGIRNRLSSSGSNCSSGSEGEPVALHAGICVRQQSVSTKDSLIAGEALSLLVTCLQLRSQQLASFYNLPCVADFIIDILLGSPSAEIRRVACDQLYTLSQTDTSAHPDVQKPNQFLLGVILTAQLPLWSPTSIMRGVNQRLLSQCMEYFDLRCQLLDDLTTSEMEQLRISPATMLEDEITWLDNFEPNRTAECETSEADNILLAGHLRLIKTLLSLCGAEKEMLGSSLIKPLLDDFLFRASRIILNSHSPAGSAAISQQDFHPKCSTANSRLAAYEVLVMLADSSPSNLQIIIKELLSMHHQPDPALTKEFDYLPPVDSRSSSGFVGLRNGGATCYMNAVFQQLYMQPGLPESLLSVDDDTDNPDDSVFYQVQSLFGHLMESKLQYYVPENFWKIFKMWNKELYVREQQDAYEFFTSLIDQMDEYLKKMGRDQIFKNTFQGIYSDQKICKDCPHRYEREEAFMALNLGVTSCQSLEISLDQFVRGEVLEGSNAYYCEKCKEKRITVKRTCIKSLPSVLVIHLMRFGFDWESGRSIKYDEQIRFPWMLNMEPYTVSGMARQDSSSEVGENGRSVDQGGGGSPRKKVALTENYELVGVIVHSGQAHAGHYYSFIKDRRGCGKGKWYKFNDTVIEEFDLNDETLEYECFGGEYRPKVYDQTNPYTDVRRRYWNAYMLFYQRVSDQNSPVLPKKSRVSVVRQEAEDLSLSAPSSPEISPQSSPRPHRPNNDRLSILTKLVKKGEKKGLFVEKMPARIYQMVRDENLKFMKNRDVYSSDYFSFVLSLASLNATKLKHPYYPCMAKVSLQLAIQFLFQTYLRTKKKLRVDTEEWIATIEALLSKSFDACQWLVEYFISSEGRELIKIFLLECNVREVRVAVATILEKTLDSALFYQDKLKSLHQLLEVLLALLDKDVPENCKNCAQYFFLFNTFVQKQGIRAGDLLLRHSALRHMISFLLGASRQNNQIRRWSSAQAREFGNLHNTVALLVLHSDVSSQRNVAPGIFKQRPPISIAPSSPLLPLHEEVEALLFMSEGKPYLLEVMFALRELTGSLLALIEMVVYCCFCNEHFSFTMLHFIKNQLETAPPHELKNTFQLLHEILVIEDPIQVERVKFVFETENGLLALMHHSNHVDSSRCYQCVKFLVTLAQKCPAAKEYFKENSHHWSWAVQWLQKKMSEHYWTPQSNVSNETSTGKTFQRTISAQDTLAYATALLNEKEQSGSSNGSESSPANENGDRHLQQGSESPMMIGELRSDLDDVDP
Summary of the method: as §1

USP25 = target: T3, USP25 (UniProt Q9UHP3)
T3 sequence (whole entry): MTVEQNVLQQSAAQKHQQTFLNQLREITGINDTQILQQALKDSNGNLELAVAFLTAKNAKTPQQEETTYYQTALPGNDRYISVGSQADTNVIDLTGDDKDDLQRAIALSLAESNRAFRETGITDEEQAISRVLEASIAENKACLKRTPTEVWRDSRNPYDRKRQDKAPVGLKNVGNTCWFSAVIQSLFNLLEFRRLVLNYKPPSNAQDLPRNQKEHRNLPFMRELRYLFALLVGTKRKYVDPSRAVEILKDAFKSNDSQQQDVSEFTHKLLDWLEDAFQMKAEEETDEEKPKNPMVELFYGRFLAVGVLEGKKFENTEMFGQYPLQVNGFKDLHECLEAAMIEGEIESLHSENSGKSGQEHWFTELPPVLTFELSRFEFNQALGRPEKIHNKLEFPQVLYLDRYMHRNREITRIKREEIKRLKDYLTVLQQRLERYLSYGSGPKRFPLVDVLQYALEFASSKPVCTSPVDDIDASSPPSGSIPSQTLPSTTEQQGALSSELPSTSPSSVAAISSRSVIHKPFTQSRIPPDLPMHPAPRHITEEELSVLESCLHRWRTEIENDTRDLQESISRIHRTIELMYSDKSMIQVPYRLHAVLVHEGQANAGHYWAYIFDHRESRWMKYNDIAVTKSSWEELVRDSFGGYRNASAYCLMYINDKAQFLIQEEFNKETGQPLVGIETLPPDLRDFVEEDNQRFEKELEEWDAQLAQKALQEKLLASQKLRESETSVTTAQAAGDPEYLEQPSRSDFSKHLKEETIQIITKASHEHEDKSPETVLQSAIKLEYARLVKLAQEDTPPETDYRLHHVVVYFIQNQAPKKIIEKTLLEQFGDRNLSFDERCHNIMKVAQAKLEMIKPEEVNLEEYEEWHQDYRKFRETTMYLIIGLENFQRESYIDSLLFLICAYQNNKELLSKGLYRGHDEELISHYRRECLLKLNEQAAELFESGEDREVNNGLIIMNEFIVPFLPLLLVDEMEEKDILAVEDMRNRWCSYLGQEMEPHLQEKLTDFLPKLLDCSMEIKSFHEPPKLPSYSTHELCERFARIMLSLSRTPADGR
Summary of the method: as §1

USP28 = target: T4, USP28 (UniProt Q96RU2)
T4 sequence (whole entry): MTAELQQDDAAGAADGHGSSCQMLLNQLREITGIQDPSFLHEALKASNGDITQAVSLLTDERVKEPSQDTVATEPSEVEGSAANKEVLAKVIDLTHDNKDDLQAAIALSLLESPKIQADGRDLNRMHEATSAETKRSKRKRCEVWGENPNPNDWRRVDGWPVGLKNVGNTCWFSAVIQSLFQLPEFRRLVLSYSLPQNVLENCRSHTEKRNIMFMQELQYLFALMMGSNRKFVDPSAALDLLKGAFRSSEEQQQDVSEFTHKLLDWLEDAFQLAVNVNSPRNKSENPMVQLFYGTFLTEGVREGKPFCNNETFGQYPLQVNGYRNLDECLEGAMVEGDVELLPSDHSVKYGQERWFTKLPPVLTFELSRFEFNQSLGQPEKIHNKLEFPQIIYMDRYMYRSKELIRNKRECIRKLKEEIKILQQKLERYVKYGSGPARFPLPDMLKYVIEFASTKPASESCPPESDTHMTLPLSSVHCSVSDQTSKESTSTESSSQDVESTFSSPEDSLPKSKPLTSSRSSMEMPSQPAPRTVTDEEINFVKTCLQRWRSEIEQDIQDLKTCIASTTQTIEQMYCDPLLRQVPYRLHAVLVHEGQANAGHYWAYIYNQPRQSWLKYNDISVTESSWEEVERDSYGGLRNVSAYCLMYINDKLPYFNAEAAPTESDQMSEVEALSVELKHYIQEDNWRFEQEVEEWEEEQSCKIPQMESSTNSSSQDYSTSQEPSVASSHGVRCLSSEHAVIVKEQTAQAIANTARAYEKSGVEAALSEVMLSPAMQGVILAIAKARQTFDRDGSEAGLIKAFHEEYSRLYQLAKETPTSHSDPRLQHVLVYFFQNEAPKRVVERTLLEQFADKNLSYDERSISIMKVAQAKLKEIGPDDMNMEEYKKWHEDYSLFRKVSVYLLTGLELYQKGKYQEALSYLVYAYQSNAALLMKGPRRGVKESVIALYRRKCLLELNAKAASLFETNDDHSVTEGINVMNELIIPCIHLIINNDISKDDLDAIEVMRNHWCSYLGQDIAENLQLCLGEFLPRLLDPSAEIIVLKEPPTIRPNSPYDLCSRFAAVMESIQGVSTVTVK
Summary of the method: as §1

Measured: log2 ratio of Biotin-Ahx-Ub-VS probe labelling

C[C@H]1CN(C(=O)CCl)CCN1C(=O)c1cnn(C)c1.Cl
inactive: USP19 -0.18 | USP22 -0.177 | USP24 -0.132 | USP25 -0.0187 | USP28 -0.325

— the supplement of paper PMC11732987, “Enantioselective OTUD7B fragment discovery through chemoproteomics screening and high-throughput optimisation” (Communications Chemistry, 2025)
